# Data: PubChem BioAssay (NCATS)
# “And” between values parts separate entries of the source, which are not always exact repeats. Identical values can stand only once. Results filed as inconclusive are left out. Entries that show only a call come without a potency. Where a structure was tested more than once in an assay, its records may differ in their call. The source made the active and inactive calls. Calls come from the whole dose curve; as a rule, active = well fitted curve in the direction sought with a large enough effect; inconclusive = small, poorly fitted or top-dose-only effect, or another doubt; inactive = no such curve, though single readings can be large; an effect the other way counts as inactive or inconclusive.
# Legend:
# [1] = test system: CRL-7250; experiment: Cytotoxic Profiling of Annotated Libraries Using Quantitative High-Throughput Screening (AID 1296008); settings: Five cell lines viability, CellTiter-Glo ATP luminescence, 48-72 h; max response: stronger effect = lower value; note: nearly all actives have a fitted effect of over 60% in size; note: potency is the fitted concentration of half-maximal effect
# In short: (§1)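 Cells exposed to compounds for 48 or 72 hr at 37 degrees Celsius. Viability read as ATP-coupled luminescence with CellTiter-Glo after 10 min at room temperature.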
# [2] = test system: HEK293; experiment: as above; settings: Five cell lines viability, CellTiter-Glo ATP luminescence, 48-72 h; max response: stronger effect = lower value
# In short: as §1
# [3] = test system: HaCat; experiment: as above; settings: Five cell lines viability, CellTiter-Glo ATP luminescence, 48-72 h; max response: stronger effect = lower value
# In short: as §1
# [4] = test system: KB-3-1; experiment: as above; settings: Five cell lines viability, CellTiter-Glo ATP luminescence, 48-72 h; max response: stronger effect = lower value
# In short: as §1
# [5] = test system: NIH3T3; experiment: as above; settings: Five cell lines viability, CellTiter-Glo ATP luminescence, 48-72 h; max response: stronger effect = lower value
# In short: as §1
# [6] = test system: HACAT; experiment: qHTS assay to identify novel small-molecules to repurpose for Merkel cell carcinoma treatment (AID 1296009); settings: MCC and control cell lines, CellTiter-Glo viability, 72 h; at 44.8 µM (top of the series) unless noted; note: nearly all actives have a fitted effect of over 60% in size; note: potency is the fitted concentration of half-maximal effect
# In short: (§2)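 Dose-response viability screen; 72 hr exposure at 37 degree celsius; CellTiter-Glo added, 10 min room temperature, luminescence read; RLUs scaled between no-cell and DMSO wells.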
# [7] = test system: HEK293T; experiment: as above; settings: MCC and control cell lines, CellTiter-Glo viability, 72 h; at 44.8 µM (top of the series) unless noted
# In short: as §2
# [8] = test system: MCC-13; experiment: as above; settings: MCC and control cell lines, CellTiter-Glo viability, 72 h; series mostly up to 46 µM
# In short: as §2
# [9] = test system: MCC-26; experiment: as above; settings: MCC and control cell lines, CellTiter-Glo viability, 72 h; series mostly up to 46 µM
# In short: as §2
# [10] = test system: MKL-1; experiment: as above; settings: MCC and control cell lines, CellTiter-Glo viability, 72 h; series mostly up to 46 µM
# In short: as §2
# [11] = test system: MKL-2; experiment: as above; settings: MCC and control cell lines, CellTiter-Glo viability, 72 h; series mostly up to 46 µM
# In short: as §2
# [12] = test system: NIH3T3; experiment: as above; settings: MCC and control cell lines, CellTiter-Glo viability, 72 h; at 44.8 µM (top of the series) unless noted
# In short: as §2
# [13] = test system: UISO; experiment: as above; settings: MCC and control cell lines, CellTiter-Glo viability, 72 h; series mostly up to 46 µM
# In short: as §2
# [14] = test system: WaGa; experiment: as above; settings: MCC and control cell lines, CellTiter-Glo viability, 72 h; series mostly up to 46 µM
# In short: as §2
# [15] = test system: C33A; experiment: Primary qHTS to identify gynecologic anti-cancer compounds using libraries of approved drugs and bioactive compounds (AID 1345084); settings: Gynecologic cancer cell panel viability, ATPlite luminescence, 48 h; series mostly up to 57.5 µM; note: nearly all actives have a fitted effect of over 55% in size; note: potency is the fitted concentration of half-maximal effect
# In short: (§3)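 Five-point cytotoxicity, 48 h drug exposure at 37 C, 5% CO2, on cells seeded 16 h beforehand. ATP content read by ATPlite luminescence.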
# [16] = test system: CAOV3; experiment: as above; settings: Gynecologic cancer cell panel viability, ATPlite luminescence, 48 h; series mostly up to 57.5 µM
# In short: as §3
# [17] = test system: CASKI; experiment: as above; settings: Gynecologic cancer cell panel viability, ATPlite luminescence, 48 h; series mostly up to 57.5 µM
# In short: as §3
# [18] = test system: Es-2; experiment: as above; settings: Gynecologic cancer cell panel viability, ATPlite luminescence, 48 h; series mostly up to 57.5 µM
# In short: as §3
# [19] = test system: TAB165; experiment: qHTS profiling for inhibitors of Plasmodium falciparum proliferation (AID 504749); note: nearly all actives have a fitted effect of over 60% in size; settings: P. falciparum in erythrocytes, SYBR Green DNA, 72 h; series mostly up to 28.7 µM
# In short: (§4)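 Each compound contacts P. falciparum-infected red blood cells for 72 h at 37 C; lysis buffer (Tris, EDTA, saponin, Triton X, SYBR Green I) is added and fluorescence measured next morning; values normalized to controls.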
# [20] = test system: W2; experiment: as above; settings: P. falciparum in erythrocytes, SYBR Green DNA, 72 h; series mostly up to 28.7 µM
# In short: as §4
compound,measurement,setting,value
CCOC(=O)c1ccc(OC(=O)CCCCCN=C(N)N)cc1,max response,[1],1.52% (inactive)
same,outcome,[1],inactive
same,max response,[2],-2.03% (inactive)
same,outcome,[2],inactive
same,max response,[3],4.21% (inactive)
same,outcome,[3],inactive
same,max response,[4],1.69% (inactive) and -0.41% (inactive)
same,outcome,[5],inactive
same,outcome,[6],inactive
same,outcome,[7],inactive
same,Potency,[8],inactive
same,Potency,[9],inactive
same,Potency,[10],inactive
same,Potency,[11],inactive
same,outcome,[12],inactive
same,Potency,[13],inactive
same,Potency,[14],inactive
same,Potency,[15],inactive
same,Potency,[16],inactive
same,Potency,[17],inactive
same,Potency,[18],inactive
CCCN[C@H]1CCc2nc(N)sc2C1,Potency,[19],inactive
same,Potency,[20],inactive
same,max response,[1],0.673% (inactive)
same,outcome,[1],inactive
same,outcome,[2],inactive
same,max response,[3],3.55% (inactive)
same,outcome,[3],inactive
same,max response,[4],5.22% (inactive) and 4.84% (inactive)
same,max response,[5],4.11% (inactive) and -1.47% (inactive)
same,outcome,[6],inactive
same,outcome,[7],inactive
same,Potency,[8],inactive
same,Potency,[10],inactive
same,Potency,[11],inactive
same,Potency,[13],inactive
same,Potency,[14],inactive
same,Potency,[15],inactive
same,Potency,[16],inactive
same,Potency,[17],inactive
same,Potency,[18],inactive
NNC(=O)c1ccncc1,max response,[1],4.6% (inactive)
same,outcome,[1],inactive
same,max response,[2],3.4% (inactive) and -0.464% (inactive)
same,outcome,[3],inactive
same,max response,[4],-14.7% (inactive) and 6.97% (inactive)
same,max response,[5],1.44% (inactive)
same,outcome,[6],inactive
same,Potency,[8],inactive
same,Potency,[9],inactive
same,Potency,[10],inactive
same,Potency,[13],inactive
same,Potency,[14],inactive
same,Potency,[15],inactive
same,Potency,[16],inactive
same,Potency,[17],inactive
same,Potency,[18],inactive
COc1ccc(-c2ccc3cc(C(=O)O)ccc3c2)cc1C12CC3CC(CC(C3)C1)C2,Potency,[19],inactive
same,max response,[1],1.82% (inactive) and 2% (inactive)
same,max response,[2],3.2% (inactive)
same,max response,[3],-4.15% (inactive)
same,outcome,[3],inactive
same,max response,[4],-1.55% (inactive)
same,outcome,[4],inactive
same,max response,[5],4.1% (inactive)
same,outcome,[5],inactive
same,outcome,[6],inactive
same,Potency,[8],inactive
same,Potency,[9],inactive
same,Potency,[10],inactive
same,Potency,[11],inactive
same,outcome,[12],inactive
same,Potency,[13],inactive
same,Potency,[14],inactive
same,Potency,[15],inactive
same,Potency,[16],inactive
same,Potency,[17],inactive
same,Potency,[18],inactive
Cc1noc(NS(=O)(=O)c2ccc(N)cc2)c1C,Potency,[19],inactive
same,max response,[1],4.08% (inactive) and -1.95% (inactive)
same,outcome,[2],inactive
same,max response,[3],1.98% (inactive)
same,outcome,[3],inactive
same,max response,[4],-4.11% (inactive) and 1.03% (inactive)
same,outcome,[4],inactive
same,max response,[5],-2.78% (inactive) and -1.88% (inactive)
same,outcome,[6],inactive
same,outcome,[7],inactive
same,Potency,[8],inactive
same,Potency,[9],inactive
same,Potency,[10],inactive
same,Potency,[11],inactive
same,Potency,[13],inactive
same,Potency,[14],inactive
same,Potency,[15],inactive
same,Potency,[17],inactive
same,Potency,[18],inactive
CCC(=O)O[C@]1(C(=O)CCl)[C@@H](C)C[C@H]2[C@@H]3CCC4=CC(=O)C=C[C@]4(C)[C@@]3(F)[C@@H](O)C[C@@]21C,max response,[1],-12.4% (inactive)
same,outcome,[1],inactive
same,max response,[2],-0.886% (inactive)
same,max response,[3],-4.36% (inactive) and -8.18% (inactive)
same,max response,[4],-5.78% (inactive) and 1.04% (inactive)
same,max response,[5],-2.25% (inactive)
same,outcome,[5],inactive
same,Potency,[8],inactive
same,Potency,[9],inactive
same,Potency,[10],inactive
same,Potency,[11],inactive
same,outcome,[12],inactive
same,Potency,[13],inactive
same,Potency,[14],inactive
same,Potency,[15],inactive
same,Potency,[16],inactive
same,Potency,[17],inactive
same,Potency,[18],inactive
Cn1c(=O)c2c(ncn2CC(O)CO)n(C)c1=O (stereo unspecified),max response,[1],2.57% (inactive) and -3.36% (inactive)
same,max response,[2],-3.34% (inactive) and -13.7% (inactive)
same,max response,[3],2.18% (inactive)
same,outcome,[3],inactive
same,max response,[4],3.89% (inactive)
same,outcome,[4],inactive
same,max response,[5],2.82% (inactive) and -0.547% (inactive)
same,outcome,[6],inactive
same,Potency,[8],inactive
same,Potency,[9],inactive
same,Potency,[10],inactive
same,Potency,[11],inactive
same,Potency,[13],inactive
same,Potency,[14],inactive
same,Potency,[15],inactive
same,Potency,[16],inactive
same,Potency,[17],inactive
same,Potency,[18],inactive
COc1cnc(NS(=O)(=O)c2ccc(N)cc2)nc1,Potency,[19],inactive
same,Potency,[20],inactive
same,max response,[1],-6.42% (inactive) and -4.75% (inactive)
same,outcome,[2],inactive
same,max response,[3],-7.96% (inactive)
same,outcome,[3],inactive
same,max response,[4],12.3% (inactive)
same,outcome,[4],inactive
same,max response,[5],-3.77% (inactive) and 1.75% (inactive)
same,outcome,[6],inactive
same,outcome,[7],inactive
same,Potency,[8],inactive
same,Potency,[9],inactive
same,Potency,[10],inactive
same,Potency,[11],inactive
same,Potency,[13],inactive
same,Potency,[14],inactive and 13.2 µM (active)
same,Potency,[15],inactive
same,Potency,[16],inactive
same,Potency,[17],inactive
same,Potency,[18],inactive
COC(=O)Nc1nc2ccc(S(=O)c3ccccc3)cc2[nH]1 (stereo unspecified),Potency,[1],7.5 µM (active)
same,max response,[1],-3.6% (inactive)
same,Potency,[2],841 nM (active) and 16.6 µM (active)
same,outcome,[3],inactive
same,Potency,[5],1.06 µM (active)
same,outcome,[6],inactive
same,Potency,[9],inactive
same,Potency,[16],inactive
same,Potency,[18],3.55 µM (active)
O=S(=O)(c1cccc2cnccc12)N1CCCNCC1,outcome,[1],inactive
same,max response,[2],-25.6% (inactive)
same,outcome,[2],inactive
same,outcome,[3],inactive
same,max response,[4],-15.9% (inactive)
same,outcome,[4],inactive
same,max response,[5],0.496% (inactive) and -3.33% (inactive)
same,outcome,[6],inactive
same,outcome,[7],inactive
same,Potency,[8],inactive
same,Potency,[10],inactive
same,Potency,[11],inactive
same,Potency,[13],inactive
same,Potency,[14],inactive
same,Potency,[15],inactive
same,Potency,[16],inactive
same,Potency,[17],inactive
same,Potency,[18],inactive
